A selection: hits, their analogues and other compounds. The true share with any hit is near 8%.
HT1080NT lethal: kills 2HG-producing HT-1080-NT fibrosarcoma cells. Potency, µM (top dose mostly 46.1 µM), for inactives: at the highest dose activity, negative = less viability, hits mostly cytotoxic. HT-1080-NT fibrosarcoma viability, CellTiter-Glo ATP luminescence, 48 h. 360,000 tested, 1.6% active;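 note: NT is the 2HG producing partner of a matched IDH1 knockdown line; 0% = DMSO-treated cells and -100% = media-only wells without cells; nearly all actives have a fitted effect of over 55% in size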
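Fibrosarcoma NT cells, 750 per well in 5% FBS RPMI, were exposed to compound for 48 hours. Viability: CellTiter-Glo luminescence.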
HT1080 IDH1KD tx: toxicity to HT-1080 IDH1 knockdown cells (counter line); HT-1080 IDH1 knockdown viability, ATP luminescence, 48 h; Potency, µM (titrated, usually from 46.1 µM), for inactives: at the highest dose activity, negative = toxicity, most hits filed as cytotoxic; 360,000 tested, 2% active; AID 686971;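 note: 0% = DMSO wells and -100% = cell-free medium wells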
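IDH1KD HT-1080 cells, 750/well, RPMI + 5% FBS; compound pinned after 2 h settling; 48 h, 37 °C; CellTiter-Glo luminescence; % activity normalised to DMSO and no-cell wells; curves fitted, classed by r2 and efficacy.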
KB-V1 MDR tox: KB-V1 MDR subline cytotoxicity; KB-V1 MDR cells viability, CellTiter-Glo, 72 h; Potency, µM (titrated, usually from 46.1 µM), most hits filed as cytotoxic; 400,000 tested, 3.4% active; AID 1347076; note: % is set by controls: 0 for no effect and ±100 for the full control effect; nearly all actives have a fitted effect of over 60% in size
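Compound-treated KB-V1 multidrug-resistant cells, 72 h, 37 degrees C; viability by CellTiter-Glo. Fitted qHTS curves give the values.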
MCF10A rerep: inducers of DNA re-replication in MCF 10A breast cells. MCF 10A DNA re-replication, Hoechst nuclear intensity, 48 h. Potency, µM (doses to about 46.1 µM), inactives show at the highest dose activity, positive = re-replication, hits mostly activators. 350,000 tested, 2.9% active; note: % of control where 0% means no effect; nearly all actives have a fitted effect of over 50% in size
KB-3-1 cytotox: kills parental KB-3-1 adenocarcinoma cells; KB-3-1 viability, CellTiter-Glo ATP luminescence, 72 h; Potency, µM (highest dose often 46.1 µM), actives largely listed as cytotoxic; 400,000 tested, 1.4% active; note: % is set by controls: 0 for no effect and ±100 for the full control effect; nearly all actives have a fitted effect of over 60% in size
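KB-3-1 parental drug-naive adenocarcinoma cells in DMEM/10% FBS, incubated 72 h at 37 C with pin-transferred compounds across a concentration series. Viability by CellTiter-Glo luminescence; concentration-response curves fitted after normalization.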
SW480 rerep: DNA re-replication induction in SW480 cells; Potency, µM (doses to about 46.1 µM), for the others: at the top dose re-replication activation, most hits filed as activators; AID 624297; SW480 DNA re-replication, Hoechst DNA content imaging, 48 h; 340,000 tested, 1.8% active; note: % of control where 0% means no effect; nearly all actives have a fitted effect of over 55% in size
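Treated cells incubate 48 hr (37 C, 5% CO2), are stained 40 min with Hoechst, and nuclear fluorescence is enumerated; a rise in nuclei with high DNA signal marks re-replication.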
An asterisk follows results filed as active; i = inactive; u = inconclusive; x = no result shown. Calls come from the whole dose curve; as a rule, active = well fitted curve in the direction sought with a large enough effect; inconclusive = small, poorly fitted or top-dose-only effect, or another doubt; inactive = no such curve, though single readings can be large; an effect the other way counts as inactive or inconclusive. Potency is the fitted concentration of half-maximal effect.

SMILES	HT1080NT lethal	HT1080 IDH1KD tx	KB-V1 MDR tox	MCF10A rerep	KB-3-1 cytotox	SW480 rerep
COCCCn1c(=N)c(C(N)=S)cc2c(=O)n3cccc(C)c3nc21	10%	9%	i	u	i	16µM*
Cc1ccc(CCNC(=O)c2ccc(Nc3nc4ccccc4n4nnnc34)cc2)cc1	x	x	i	x	i	x
CCCCNCC(O)(c1ccc(Cl)cc1)c1ccc(Cl)cc1	u	18µM*	i	u	i	-20%
Cc1cccc(Nc2nc(-c3sc(C)nc3C)cs2)c1	26µM*	u	u	13%	u	-4%
O=C(Nc1ccc2nc(-c3ccco3)c(-c3ccco3)nc2c1)NC1CC1	-6%	-12%	u	25%	i	u
COc1ccc(N/C(N)=N/c2nc(CSc3nnc(C)s3)cc(=O)[nH]2)cc1	3.3µM*	2.6µM*	i	u	5.2µM*	3.3µM*
COc1cccc(NC(=O)CCN2CCN(CCO)CC2)c1	x	x	i	x	i	x
CCOC(=O)C(CCc1ccccc1)NC1CCc2ccccc2N(CC(=O)O)C1=O (stereo not given)	x	x	x	30µM*	x	27µM*
COC(=O)/C(=N/Nc1ccc(C)cc1)N1CCCc2ccccc21	-3%	-4%	u	u	i	24%
CCC(CC)c1nn2c(=O)cc(COc3ccc(NC(=O)c4ccccc4Cl)cc3)nc2s1	x	x	u	x	i	x
O=C(Cn1c(=O)n(-c2ccc(Cl)cc2)c(=O)c2sc3ccccc3c21)NC1CCCCC1	x	x	i	x	i	x
O=C(C1CCCN(S(=O)(=O)c2cccc3nonc23)C1)N1CCN(c2cccc(C(F)(F)F)c2)CC1 (stereo not given)	x	x	i	x	u	x
COc1ccc(-n2nc3c(N4CCCC(C(=O)NCc5ccc(C)cc5)C4)nnc(C)c3c2C)cc1 (stereo not given)	x	x	i	x	i	x
O=C(NCCc1ccc(Cl)cc1)c1cnc2sc(N3CCCCC3)nn2c1=O	x	x	i	x	i	x
CC(C)c1ccc(NC(=O)C2CCN(c3ncnc4c3nc3n4CCCCC3)CC2)cc1	-1%	-14%	i	16µM*	i	u
CCOC(=O)c1ccccc1OC(=O)CS(=O)c1ccccc1[N+](=O)[O-] (stereo not given)	-13%	-7%	i	-16%	i	14%
COc1ccc(C)cc1N/C(N)=N/c1nc(C)cc(C)n1	0%	-20%	u	8%	i	-3%
Cc1ccc(S(=O)(=O)CCSc2nc(C)cc(C(F)(F)F)c2C#N)cc1	u	u	13µM*	u	18µM*	u
CCCNC(=O)NS(=O)(=O)c1ccc(Cl)cc1	0%	8%	i	4%	i	0%
Cc1nn(C(C)(C)C)c(OC(=O)C(C)(C)C)c1Sc1ccccc1	x	x	i	x	i	x
Cc1ccc(S(=O)(=O)C2(C(=O)Nc3ccc(Cl)c(C(F)(F)F)c3)CC2)cc1	x	x	i	x	i	x
CC(C)C1Cc2c(sc3[nH]c(=S)n(Cc4ccccc4)c(=O)c23)CO1 (stereo not given)	u	u	u	u	21µM*	u
CCCN1CCN(CCNC(=O)Nc2cc(OC)cc(OC)c2)CC1	x	x	u	x	i	x
Oc1cccc(NC(=S)N=Nc2c(O)[nH]c3ccc(Br)cc23)c1	u	21µM*	i	-21%	u	-9%
O=C(COC(=O)CNC(=O)c1ccc([N+](=O)[O-])o1)Nc1ncc(C(F)(F)F)cc1Cl	-21%	-25%	u	16µM*	i	8%
Cc1ccc2[nH]c(=O)c(C3C(C#N)=C(N)Oc4c3ccc3cccnc43)cc2c1 (stereo not given)	-27%	u	2.6µM*	u	16µM*	u
CN1CCN(C(=O)CCN2C(=O)/C(=C/c3cccc(Br)c3)SC2=S)CC1	15µM*	u	i	15µM*	u	u
COc1ccc(-c2cc(OC(=O)c3ccccc3Cl)c3c(C)oc(C)c3c(=O)c2)cc1OC	x	x	i	x	i	x

Source: PubChem
